Compound activity: PubChem, National Center for Advancing Translational Sciences (NCATS)
Shown are actives, neighbours in structure and some others; about 4.6% of the full set was active somewhere.
D1 antag = human D1 dopamine receptor antagonism | 360,000 compounds, 3.2% hits | P21728 | activity change, negative = inhibition, % at 10 µM | HEK293 TREx D1 cells, calcium flux, dopamine EC80; stronger effect = lower value; in the data active means activity change below about -30%; further: on the % scale 0 is the no-effect control and ±100 the full control effect
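Antagonism measured as reduced calcium response to an EC80 dopamine addition following 180 s compound pre-read; cells were inducible HEK293 Trex D1 plated overnight at 30 C, read kinetically at 1 cycle/sec.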
TRHR ag = agonists of human TRH receptor | P34981 | TRHR cells, calcium flux fluo-8, FDSS agonist mode | activation, % at 2 µM | 360,000 compounds, 0.18% hits; further: 0% is about no effect
Target sequence (P34981 whole entry, looked up): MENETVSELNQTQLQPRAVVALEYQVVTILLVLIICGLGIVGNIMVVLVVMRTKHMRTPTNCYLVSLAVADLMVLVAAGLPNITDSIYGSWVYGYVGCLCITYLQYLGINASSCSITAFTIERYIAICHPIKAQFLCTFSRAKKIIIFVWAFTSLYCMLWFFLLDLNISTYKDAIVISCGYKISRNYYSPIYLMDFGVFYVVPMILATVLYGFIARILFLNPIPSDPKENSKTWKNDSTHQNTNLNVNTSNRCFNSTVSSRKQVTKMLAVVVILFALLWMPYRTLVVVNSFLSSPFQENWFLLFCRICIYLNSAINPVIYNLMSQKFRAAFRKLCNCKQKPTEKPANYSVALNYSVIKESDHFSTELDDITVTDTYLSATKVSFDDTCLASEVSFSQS
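Fluo-8-loaded TRHR cells; 10 s baseline, compound added, kinetic Ca2+ fluorescence read 1/s, agonist mode.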
Epigenetic reg = derepresses silenced GFP reporter in murine cells | Potency, µM (titrated, usually from 53.9 µM), inactives show at the highest dose GFP activation, most hits filed as activators | murine LDR cells, GFP reporter derepression, 30 h | AID 1865 | 280,000 compounds, 0.2% hits; active means well fitted activation curve with a large enough effect; further: potency means the concentration at half of the fitted maximal effect; % of control where 0% means no effect; nearly all actives have a fitted effect of over 60% in size
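Murine LDR cells bearing a silenced CMV-driven GFP reporter were exposed to compound for 30 h at 37 C. After PBS washes, GFP-positive cells (20-120 um objects) counted by laser-scanning microplate cytometry.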
TRHR PAM = allosterically enhances the human TRH receptor; AID 493056; enhancement, % at 2 µM; 360,000 compounds, 0.66% hits; P34981; TRHR cells, fluo-8 calcium fluorescence, EC20 TRH enhancement; in the data active means enhancement above about 30%; further: 0% is about no effect
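TRHR-expressing cells loaded with fluo-8 calcium dye were read kinetically (ex 480/em 530) during compound addition, then stimulated with an EC20 of TRH (10 nM final). Enhancement of the Gq-mediated intracellular calcium response was scored.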
D1 agonist = agonists of human D1 dopamine receptor | 360,000 compounds, 1% hits | activation, % at 2 µM | AID 504660 | HEK293 T-REx D1 cells, calcium flux, agonist mode; further: 0% is about no effect
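Inducible HEK293 T-REx D1 cells, force-coupled to calcium signalling, were plated at 4000 cells/well with tetracycline and held overnight at 30 C. After no-wash calcium dye loading, compound-evoked calcium rise over 180 s flagged agonists.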
D1 PAM = enhances dopamine response at the human D1 receptor. 360,000 compounds, 0.036% hits. potentiation, % at 10 µM. AID 504651. HEK293 TREx D1 cells, calcium flux, dopamine EC20 potentiation. P21728; in the data active means potentiation above about 30%; further: 0% is about no effect
* hit, by the source's call; ? = inconclusive; nt = not tested or not shown; ! = a repeat was not active; [ ] = remark or other dose. Unless noted, no stated cut-off is given here; in the data, active means activation above about 30%; inactive means the rest.

SMILES	D1 antag	TRHR ag	Epigenetic reg	TRHR PAM	D1 agonist	D1 PAM
CCOC(=O)CN(C(=O)CSc1nnc(COc2ccc(OC)cc2)n1C)c1ccccc1	-46*	-1	-1%	3	-1	-3
CCCCCC/C(=N\NS(C)(=O)=O)c1ccccc1	-68*	0	1%	0	-1	29
S=C(NCC1CCCO1)Nc1cccc(Cl)c1 (centres undefined)	-25	0	6%	-2	0	-4
CN1CCN(c2ccc(NC(=O)c3ccco3)cc2Cl)CC1	-38*	0	nt	2	2	-2
Cc1ccc2c(c1)C1CN(C)CCC1N2S(=O)(=O)c1ccc(C(C)C)cc1 (centres undefined)	-31*	1	nt	0	3	-6
CCC(=O)N1CCc2cc(S(=O)(=O)NCCC(=O)N3CCN(c4cccc(C)c4)C(C)C3)ccc21 (centres undefined)	-40*	0	nt	2	11	-7
Cn1c(=O)n(CCOc2ccccc2Cl)c2ccccc21	6	0	0%	-16	-1	2
CC(C)Oc1ccccc1NC(=O)CSc1nc2ccccc2c(=O)n1C	-1	-1	nt	3	5	-8
CCOC(=O)N[C@H](Cc1c[nH]c2ccccc12)C(=O)Nc1cccc(Cl)c1	-41*	-1	1%	2	8	-3
Cc1cc(C)c(NC(=O)CSc2ccc(-c3ccccn3)nn2)c(C)c1	-48*!	0	4%	-2	2	-5
Cn1cc(CC(=O)NCCN2CCOCC2)c2ccccc21	-32*	0	0%	-8	3	-9
CCOC(=O)C1=C(C)NC(=O)NC1/C=C\c1ccccc1 (centres undefined)	-13	0	nt	5	2	3
O=C(NC1CCCCC1)N(Cc1nc2ccccc2c(=O)[nH]1)C1CCCC1	-64*	-1	0%	-9	0	5
COC(=O)CCCNC(=O)c1ccc(OS(=O)(=O)c2cc([N+](=O)[O-])ccc2C)cc1	-11	-1	nt	2	63*	4
CCn1c(CNC(=O)c2ccc(OC)cc2)nnc1SCC(=O)Nc1ccc(C)cc1	9	1	-1%	-2	2	1
COc1cc(CNCCc2ccccc2)cc(Br)c1OCC(=O)Nc1ccccc1C	-16	1	1%	5	51*	-3
COc1cccc(CNC(=O)c2c3c(nc4ccccc24)C(=O)N(C2CCCCC2)C3)c1	13	0	0%	0	2	-6
COc1ccc(Nc2ccc(N3C(=O)CCCC3=O)cc2[N+](=O)[O-])cc1OC	3	0	-1%	-2	1	-2
CC(=O)Nc1cccc(OCC(O)Cn2cnc3ccccc32)c1 (centres undefined)	0	1	1%	12	1	-1
CCCN(CCC)CC(O)Cn1cc(/C=C/C(=O)c2ccc(Br)cc2)c2ccccc21 (centres undefined)	-13	5	16µM*	1	33*	-3
COc1cccc(NC(=O)CCc2nnc3n(CC(C)C)c(=O)c4ccccc4n23)c1	7	0	1%	9	-1	-3
c1ccc(-c2cn(-c3ccccc3)c3[n+]2CCS3)cc1	23	0	-1%	4	6	-2
CCOC(=O)c1cc(-c2ccccc2)n(CCCC(=O)Nc2ccc(C)c(Cl)c2)c1C	-3	1	-1%	7	7	-8
COc1ccccc1CNC(=O)c1cc(S(=O)(=O)N2CCCCCC2)cn1C	-19	0	-2%	-3	3	-3
Cc1ccc(-c2cn3cccnc3n2)cc1NC(=O)Cc1ccccc1	-73*	1	1%	4	1	0
SMILES	D1 antag	TRHR ag	Epigenetic reg	TRHR PAM	D1 agonist	D1 PAM
Cc1cc(C)cc(NC(=O)c2ccccc2CC[N+](=O)[O-])c1	-11	-1	-6%	15	9	-10
O=C(COC(=O)c1cccc2c1C(=O)c1ccccc1C2=O)NC1CCCCC1	-78*	0	6%	4	7	3
CCN(CC)S(=O)(=O)c1ccc2c(c1)N(CC(=O)NCCCN1CCN(c3ccc(OC)cc3)CC1)C(=O)CO2	-3	-1	-1%	19	0	-2
O=C(CCCOc1ccccc1)N1CCc2ccccc2C1	-5	0	0%	0	0	-2
c1ccc(Nc2c(-c3ccco3)nc3ccccn23)cc1	6	-1	-1%	-1	0	-3
CC(=O)n1c(C=Nc2ccc(Cl)cc2)c(O)c2ccccc21	2	-4	?	9	39*	1
CNC(=O)Nc1ccc2snnc2c1	0	-1	-2%	16	8	nt
CN(Cc1ccccc1)C(=O)c1ccc(NC(=O)Cc2cccc(NC(=O)C3CCCN(C(=O)CCc4ccccc4)C3)c2)cc1 (centres undefined)	-33*	1	nt	0	8	-4
CSc1cccc(NC(=S)Nc2cc(C)ccc2C)c1	-40*	1	2%	-5	2	-6
CCOc1ccc(C(=O)Nc2nnc(S(=O)(=O)Nc3ccccc3)s2)cc1	-8	0	0%	-5	-1	-2
CCOC(=O)c1ccc(NC(=O)C2=C(C)Nc3nc(SCc4ccc(Cl)cc4)nn3C2c2ccc(C)cc2)cc1 (centres undefined)	2	-2	-2%	10	0	-1
O=C(CCc1ccccc1)NNC(=O)COc1ccc(Br)cc1	-12	0	nt	2	2	-1
CCC(=O)/C=C1/Sc2ccccc2N1CC	-3	0	1%	5	1	-7
O=C(O)c1ccc(N/N=C/C2=C(N3CCOCC3)C(=C\c3ccccc3)/CC2)cc1	-19	18	1%	-8	83*	-3
Cc1ccc2oc(C(=O)Nc3ccc(S(=O)(=O)Nc4nccc(C)n4)cc3)cc(=O)c2c1	-19	0	-2%	9	-1	0
COc1ccc(N=C2NC(=O)C(CC(=O)NCCc3ccc(OC)c(OC)c3)S2)cc1 (centres undefined)	-38*	0	0%	2	4	0
COc1ccc(Cl)cc1-c1ccc(C(=O)O)s1	nt	nt	5%[96.6 µM]	nt	nt	nt
CCc1sc(Nc2ccc(C)cc2Br)nc1-c1cc2cccc(OC)c2oc1=O	7	0	-1%	6	0	-2
Cc1ccc(-n2c(SCC(=O)N3CCC(C)CC3)nc3c([nH]c4ccccc43)c2=O)cc1	15	0	8%	2	0	-3
Cc1ccc(Cl)cc1N1CCN(C(c2ccc(F)cc2)c2nnc(-c3ccccc3)o2)CC1 (centres undefined)	-2	1	1%	-6	2	-2
O=C(COC(=O)CSc1ccc([N+](=O)[O-])cc1)NCc1cccs1	-55*	-1	nt	11	7	-5
COc1cc(/C=C(\C#N)c2ccccn2)ccc1OCC(=O)Nc1ccc(Br)cc1	-15	0	-2%	-1	12	-4
